Laboratory results reported in PubChem BioAssay AID1863 (Southern Research Specialized Biocontainment Screening …, 2009).
Out of some 300,000 compounds screened, about 480 (0.16%) were called active.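 How the source made its calls: active means inhibition over 29.93%, a cutoff 3 SD above the screen mean, later confirmed by dose response; inconclusive means inhibition over 29.93% but no dose response follow-up; inactive means inhibition at most 29.93% or unconfirmed.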 These entries were drawn from the full list. Measured potencies and affinities stand elsewhere.

Assay: inhibitors of PhoP regulon expression, primary screen, Salmonella Typhimurium, GFP reporter (AID 1863);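 further: 0% = low Mg2+ inducing control and 100% = high Mg2+ repressing control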
Settings: S. Typhimurium PhoP-regulated promoter GFP reporter, 4 h; at 50 µM; stronger effect = higher value

inhibition, inactive:
CNC(=O)c1cn(-c2ccc(Cl)cc2)c(=O)c2ccccc12 -7.59%
CO[C@@H]1[C@@H](OC(N)=O)[C@@H](O)C(Oc2ccc3c(O)c(NC(=O)c4ccc(O)c(CC=C(C)C)c4)c(=O)oc3c2C)OC1(C)C (stereo partly specified) 12.3%
Cc1c(O)ccc2c(O)c(NC(=O)c3ccc4c(c3)CCC(C)(C)O4)c(=O)oc12 -3.81%
CCC1=C(c2ccc(C)cc2)S(=O)(=O)N=C1N1CCC(C(=O)NCCCN2CCCCC2)CC1 -2.43%
COc1ccc(-n2nc3cc(N)c(Br)cc3n2)cc1 -2.59%
Nc1cccc2nsnc12 -14.7%
CCOC(=O)CCCNC(=O)CSc1nnc(-c2ccccc2)c(-c2ccccc2)n1 -8.06%
COC(=O)c1c(C)[nH]c(O)c1C=Nc1ccc(Oc2ccccc2)cc1 -5.37%
CO[C@H]1C=CO[C@@]2(C)Oc3c(C)c(O)c4c(O)c(c5c(nc6cc(C)ccn65)c4c3C2=O)NC(=O)C(C)=CC=C[C@H](C)[C@H](O)[C@@H](C)[C@@H](O)[C@@H](C)[C@H](OC(C)=O)[C@@H]1C -3.25%
CC(/C=C/c1ccccc1F)=N\NC(=O)c1cccc(F)c1 3.59%
O=S(=O)(NCC1CCCO1)c1ccc(NS(=O)(=O)c2ccc(F)cc2)cc1 (stereo unspecified) 0.92%
N#C/C(=C(/O)CSc1ncn[nH]1)c1nc2ccccc2[nH]1 6.19%
Cc1ccccc1/C=N/Nc1ccc(Cl)nn1 1.24%
Fc1ccccc1/C=N/Nc1ccc(Cl)nn1 -8.24%
C=CCN=C1CC(C)(C)C(C(=O)OC)C(O)=C1C(=O)CCC (stereo unspecified) -0.51%
COc1ccc(Cc2nnc(Nc3ccc(C)cc3)o2)cc1OC 1.4%
O=S(=O)(c1ccc2c(c1)OCCO2)N1CCN(Cc2ccc3c(c2)OCO3)CC1 -0.33%
CN1/C(=C\C=N\O)C(C)(C)c2ccccc21 -8.82%
COc1cc(CNCCc2ccc(F)cc2)ccc1OCc1ccc(Cl)nc1 23.3%
Brc1ccc(CNCc2cccs2)cc1 10.4%
COc1ccccc1CNC(=S)NCc1ccc(F)cc1 -5.45%
COc1ccccc1CNCc1ccc(C)cc1 8.2%
Fc1ccc(CNCc2ccccc2Cl)cc1 5.07%
c1csc(CNCc2ccncc2)c1 -5.07%
COc1ccc(NC(=O)COC(=O)CCCc2c[nH]c3ccccc23)cc1 -12.1%
Cc1cc(C)n(C(=O)Cn2nc(C)c(Cl)c2C)n1 3.42%
O=C(c1ccccc1F)N1CCN(S(=O)(=O)c2ccc3c(c2)OCCO3)CC1 6.03%
Cc1c(NC(=O)CSc2nnnn2-c2ccc(F)cc2)c(=O)n(-c2ccccc2)n1C -6.82%
O=C1NC(C(F)(F)F)(C(F)(F)F)N=C2SC=CN12 -6.31%
O=c1[nH]nc(-c2ccc(F)cc2)cc1Cc1ccc(F)cc1 -10.7%
O=C(Nc1cccc(Cl)c1)Nc1ccnc(-c2cccnc2)n1 5.1%
Oc1c(CN2CCN(c3ccccn3)CC2)cc(Cl)c2cccnc12 20.1%
Oc1c(CN2CCN(c3ccccc3)CC2)cc(Br)c2cccnc12 4.78%
O=C(Oc1c(CN2CCOCC2)cc(Cl)c2cccnc12)c1ccc(F)cc1 29.7%
CCOC(=O)N1CCN(Cc2cc(Cl)c3cccnc3c2O)CC1 -0.11%
CCCNC(=O)Nc1ccc(F)c(Cl)c1 -2.59%
COc1ccc(CNc2nc(NCc3ccc(OC)cc3)n(S(C)(=O)=O)n2)cc1 -5.9%
Cc1c(NC(=O)/C(C#N)=C/c2ccccc2)c(=O)n(-c2ccccc2)n1C 0.82%
CCc1ccc2nc(N)sc2c1 1.27%
O=C(N/N=C/c1ccc(Cl)s1)C(O)c1ccccc1 (stereo unspecified) -4.15%
O=C(N/N=C/c1ccc([N+](=O)[O-])s1)c1ccccc1 -2.83%
Cc1cc(C(=O)N/N=C/c2ccc(C)s2)n[nH]1 11.3%
Cc1[nH]cnc1C(=O)N/N=C/c1ccc([N+](=O)[O-])s1 4.75%
O=C(CSc1nnc(-c2ccccn2)o1)Nc1ccccc1 -5.62%
CCc1ccccc1NC(=O)c1cc(-c2cccs2)on1 -12.5%
COC(=O)c1cc(N=C(N)N=C(N)N)cc(C(=O)OC)c1 -9.38%
O=c1c2ccccc2nc2c3ccccc3c(Cl)nn12 4.87%
Cc1ccc(OCCC(=O)OCC(=O)Nc2cc(C)cc(C)c2)cc1 -5.06%
Cc1cc(NC(=O)COC(=O)C2=COCCO2)c([N+](=O)[O-])cc1C -7.57%
Cc1ccccc1NCc1ccc(O)c2ncccc12 -2.12%
Oc1ccc(CN2CCC(Cc3ccccc3)CC2)c2cccnc12 10.7%
COc1ccccc1N1CCN(Cc2ccc(O)c3ncccc23)CC1 18.9%
Oc1cc2c(cc1CN1CCc3ccccc3C1)OCO2 -4.04%
COCc1ccc(O)c2ncccc12 -1.56%
Oc1ccc(CNc2ccccc2)c2cccnc12 5.74%
Oc1ccc(CN2CCN(c3ccccc3)CC2)c2cccnc12 -1.49%
COCc1cc(CN2CCN(C)CC2)c(O)c2ncccc12 6.95%
CC(=O)Nc1ccc(S(=O)(=O)NC(C)C(=O)NC(C)c2ccccc2)cc1 (stereo unspecified) -5.32%
Cc1ccccc1OCC(=O)NC(=S)Nc1ccccc1N1CCN(S(C)(=O)=O)CC1 -1.77%
CC1=C(C(=O)OC(C)C)C(c2ccsc2)NC(=O)N1C (stereo unspecified) -5.45%
Cc1ccc(S(=O)(=O)NCCC(=O)NCC(=O)Nc2c(C)cccc2C)cc1C -4.98%
Cc1nc2ccccc2n1CCCOc1ccccc1 5.12%
OC(COc1ccc(Cl)cc1)CN1CCC(Cc2ccccc2)CC1 (stereo unspecified) -10.4%
CC1(C)CCC(=O)C=C1Nc1ccc(F)c(Cl)c1 -5.11%
CCC(CC)C1=NN2C(=N)/C(=C/c3ccc(OC(=O)c4ccco4)cc3)C(=O)N=C2S1 -9.8%
C=CCN(c1ccccc1)S(=O)(=O)c1cccc(C(=O)N2CC(C)CC(C)C2)c1 (stereo unspecified) -1.91%
CCCOc1ccc(C(C)(O)CN2CCOCC2)cc1 (stereo unspecified) 6.65%
CCOC(=O)C1CCN(Cc2ccc(O)c3ncccc23)CC1 6.23%
Oc1ccc(CN2CCCCC2)c2cccnc12 8.92%
CN(Cc1ccccc1)S(=O)(=O)c1ccccc1[N+](=O)[O-] 6.63%
CCn1cc(C(=O)NC(C)C)c(=O)c2cc(F)c(N3CCN(C(=O)c4ccco4)CC3)cc21 3.82%
COc1ccccc1NC(=S)N1CCN(c2ccccc2F)CC1 -4.74%
CCn1cc(C(=O)O)c(=O)c2cnc(N3CCN(C(=S)Nc4ccccc4Cl)CC3)nc21 14.7%
COc1ccc(CCNC(=O)C(C(=O)c2ccc(F)cc2)n2ccccc2=O)cc1OC (stereo unspecified) 7.45%
Cc1cc(C)n(CCNS(=O)(=O)c2ccc(C)c(C)c2)n1 5.17%
CC(C)(C)NC(=O)NC(=O)CSc1ncn[nH]1 4.4%
O=C(NNC(=O)c1ccccc1O)c1ccco1 4.25%
O=C(NC(=S)NNC(=O)c1cc2ccccc2cc1O)c1ccco1 -4.81%
O=C1CC(c2cc([N+](=O)[O-])ccc2Cl)c2c(ccc3ccccc23)N1 (stereo unspecified) -8.09%
COc1cccc(/C=C/C(=O)OCC(=O)Nc2ccccc2Sc2ccccc2)c1 14.5%
COC(=O)C1=CO[C@@H](OC2OC(CO)C(O)C(O)C2O)[C@@H]2[C@@H](C)[C@@H](O)C[C@H]12 (stereo partly specified) -2.72%
Cc1ccc(C)c(/C(O)=C2/C(=O)C(=O)N(CCN3CCOCC3)C2c2ccc(C)o2)c1 (stereo unspecified) 3.28%
Cc1ccc(S(=O)(=O)Oc2ccc(/C=N/NC(=O)c3nn(C)cc3Cl)cc2)cc1 1.65%
Cc1ccccc1NC(=O)Cn1nc(-c2ccc(Cl)s2)ccc1=O -3.56%
O=C(c1cnc2n(c1=O)CCS2)N1CCN(C(c2ccccc2)c2ccc(Cl)cc2)CC1 (stereo unspecified) 3.09%
O=C1CN(/N=C/c2ccc([N+](=O)[O-])o2)C(=O)N1 -5.89%
O=C(O)/C=C/c1ccc([N+](=O)[O-])o1 23.2%
COc1ccc2nc(Nc3ccc4c(c3)OCO4)sc2c1 14%
CC(C)CN(C(=O)COC(=O)CCCc1nc2ccccc2s1)c1c(N)n(Cc2ccccc2)c(=O)[nH]c1=O -9.27%
O=C(NCCCc1ccccc1)c1ccc(-n2cncn2)c([N+](=O)[O-])c1 2.7%
O=c1[nH]cc(-c2ccccc2)c(=O)[nH]1 -0.675%
O=c1[nH]cc(O)c(=O)[nH]1 6.24%
O=[N+]([O-])c1ccccc1/C=N/n1c(C2CCCCC2)n[nH]c1=S 8.51%
c1ccc(-n2c3ccccc3c3ccccc32)cc1 -2.33%
Cn1c(-c2ccccc2)c(CCO)c2ccccc21 -0.97%
O=C(CN(Cc1ccc(Br)cc1)S(=O)(=O)c1ccccc1)NCC1CCCO1 (stereo unspecified) -5.51%
